# About 83,000 compounds went through this panel and 20% of them were active in at least one assay; those are over-represented in the sample as a whole.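 Each cell line was grown in a 96-well plate and treated with one concentration of compound for 48 hours. Values below 10 were considered active.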 A number with no mark means an inactive call. Active and inactive are the calls of the source.
# System: MDA-MB-468 breast
# Test: NCI-60 one-dose screen, 48 h (100 = growth as untreated, 0 = no growth, -100 = all killed)
# Conditions: 10 µM unless noted
row,Structure (SMILES),growth
1,COc1cc(NCC(=O)Nc2cc(Nc3ccc(C)cc3)ncn2)c(Cl)c(OC)c1Cl,105%
2,CCO/C=N/C1=C(C#N)C(c2ccc(OC)cc2)c2sc3c(C)cccc3c2O1 (stereo not given),-13% (active)
3,CCOc1ccc2nc(NC(=O)Nc3ccccc3C)sc2c1,20.4%
4,C[C@@H]1N=C(c2ccc(Cl)cc2Cl)Nc2nc3ccccn3c2C1=O,53.9%
5,N#Cc1c(-c2cccs2)cc(-c2cnccn2)nc1SCC(=O)N/N=C/c1ccc(Cl)cc1,108%
6,O=C(/C=C/c1ccc2ccccc2c1)Nc1ncc(Cc2ccccc2)s1,64%
7,CN1CCN(c2ccc(-c3ccc4ncc(C#N)c(Nc5ccc(F)c(Cl)c5)c4c3)cn2)CC1,10.6%
8,Cc1ccc(-c2c(-c3ccccc3)c(=O)oc3ccc(C)cc23)cc1,97.3%
9,CCOC(=O)Nc1nn[nH]n1,101%
10,O=C(NO)c1ccc(CNc2cccc3nc(C4CC4)n(-c4ccccc4)c(=O)c23)cc1,22.3%
11,O=C1c2ccccc2C(=O)c2c1oc1oc3c(c(=O)c21)c(=O)n(-c1ccccc1)c1ccccc31,-27.3% (active)
12,Cc1ccc(-c2c3c(N)nc(-c4ccncc4)nc3nc3c2c(C)nn3-c2ccccc2)cc1,43.6%
13,Clc1cccc(Cl)c1C(Nc1nc2ccccc2s1)Nc1nc2ccccc2s1,72.3%
14,COc1cc2nc(N3CCC[C@@H](NC4=CC(=O)c5ccccc5C4=O)C3)nc(N)c2cc1OC,-51.3% (active)
15,COC(=O)c1nc(-c2ccccc2)oc1S(=O)(=O)NCC(c1ccc(Cl)cc1)N1CCCCC1 (stereo not given),37%
